Screening results deposited in PubChem BioAssay by National Center for Advancing Translational Sciences (NCATS).
Only some compounds are listed: those with a hit (about 4.6% of all), similar ones and a draw of the others.
D1 ag: Allosteric Agonists of the Human D1 Dopamine Receptor: qHTS; D(1A) dopamine receptor (Homo sapiens), P21728; HEK293 T-REx D1 cells, calcium flux, agonist mode; activation, % at 2 µM; AID 504660, 2011; actives 1% (n = 360,000); further: 0% is about no effect
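Agonism was scored from calcium flux recorded over 180 s (1 read/s) after pintool compound addition, following a 10-cycle baseline. Cells were inducible force-coupled HEK293 TREx D1, plated overnight at 30 C and loaded with no-wash calcium dye.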
TRHR PAM: qHTS for Small Molecule Agonists and Allosteric Enhancers of Human TRH Receptor: Primary Screen for Enhancers; enhancement, % at 2 µM; Thyrotropin-releasing hormone receptor (Homo sapiens), P34981; TRHR cells, fluo-8 calcium fluorescence, EC20 TRH enhancement; actives 0.66% (n = 360,000); AID 493056, 2011; in the data active means enhancement above about 30%; further: 0% is about no effect
Target sequence (P34981 whole entry, looked up): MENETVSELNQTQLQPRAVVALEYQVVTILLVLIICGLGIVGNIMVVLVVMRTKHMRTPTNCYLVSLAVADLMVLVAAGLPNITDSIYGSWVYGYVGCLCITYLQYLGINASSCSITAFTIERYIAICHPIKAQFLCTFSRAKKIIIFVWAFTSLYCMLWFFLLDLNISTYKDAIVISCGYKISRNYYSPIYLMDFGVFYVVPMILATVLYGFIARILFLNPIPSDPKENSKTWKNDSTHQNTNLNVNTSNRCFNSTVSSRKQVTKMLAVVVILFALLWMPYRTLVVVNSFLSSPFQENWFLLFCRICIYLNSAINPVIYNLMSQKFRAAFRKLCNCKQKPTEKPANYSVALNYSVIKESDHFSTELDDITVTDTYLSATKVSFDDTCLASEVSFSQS
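TRHR-expressing cells loaded with fluo-8 calcium dye were read kinetically (ex 480/em 530) during compound addition, then stimulated with an EC20 of TRH (10 nM final). Enhancement of the Gq-mediated intracellular calcium response was scored.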
D1 PAM: Potentiators of Human D1 Dopamine Receptor: qHTS. D(1A) dopamine receptor (Homo sapiens), P21728. HEK293 TREx D1 cells, calcium flux, dopamine EC20 potentiation. potentiation, % at 10 µM. actives 0.036% (n = 360,000). AID 504651, 2011; in the data active means potentiation above about 30%; further: 0% is about no effect
D1 antag: Antagonist of Human D 1 Dopamine Receptor: qHTS; HEK293 TREx D1 cells, calcium flux, dopamine EC80; active compounds read low; AID 504652, 2011; actives 3.2% (n = 360,000); activity change, negative = inhibition, % at 10 µM; in the data active means activity change below about -30%; further: on the % scale 0 is the no-effect control and ±100 the full control effect
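Allosteric or orthosteric antagonism assessed as attenuation of the calcium response to EC80 dopamine, added 180 s after compound, in induced HEK293 Trex D1 cells loaded with no-wash calcium dye.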
TRHR ag: qHTS for Small Molecule Agonists and Allosteric Enhancers of Human TRH Receptor: Primary Screen for Agonists; AID 493084, 2011; TRHR cells, calcium flux fluo-8, FDSS agonist mode; Thyrotropin-releasing hormone receptor (Homo sapiens), P34981; activation, % at 2 µM; actives 0.18% (n = 360,000); further: 0% is about no effect
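Fluo-8-loaded TRHR cells; 10 s baseline, compound added, kinetic Ca2+ fluorescence read 1/s, agonist mode.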
Numbers without * were called inactive; . = not tested or not shown; ! = not active in a repeat. Unless noted, no stated cut-off is given here; in the data, active means activation above about 30%; inactive means the rest.

SMILES	D1 ag	TRHR PAM	D1 PAM	D1 antag	TRHR ag
COc1ccccc1N1CCN(c2ccc(N3C(=O)CCC3=O)cc2[N+](=O)[O-])CC1	14.3	-0.3	-5.8	-44.3*	1.2
O=C(COC(=O)COc1ccccc1)Nc1ncc([N+](=O)[O-])s1	5.7	0.6	-8.2	8.7	0.4
Cc1ccc(CNC(=O)C2CCN(C(=O)c3cccc(Cl)c3)CC2)cc1	7.0	-2.2	16.2	-57.2*	-1.1
CN(C)c1ccc(CNC(=O)c2ccc(Cn3c(=O)c4cccn4c4cccnc43)cc2)cc1	3.2	-1.4	1.6	8.2	0.0
Cc1cc(C(=O)N/N=C/c2ccccn2)n[nH]1	0.8	-0.7	-6.1	-47.6*	0.3
Cc1cccc(N2CCN(CCCNC(=O)c3sc4ncccc4c3-n3cccc3)CC2C)c1 (centres undefined)	0.4	5.2	-3.2	-23.9	-0.7
CCOc1ccc(-c2csc(NC(=O)C3CCCO3)n2)cc1 (centres undefined)	2.3	-4.8	-1.7	-54.5*	-0.1
COc1ccc(NC(=O)NC2COc3ccccc3C2)cc1Cl (centres undefined)	-0.2	-1.0	0.1	1.7	0.1
Cc1ccc2c(c1)-c1onc(C(=O)N(C)c3ccc(F)cc3)c1CO2	0.4	-6.2	-3.8	-5.5	0.2
O=C(CNC(=O)Cn1ccc2ccccc2c1=O)NCCCN1CCN(c2cccc(Cl)c2)CC1	-1.4	7.5	-11.5	-37.0*	-0.1
COc1cc(OC)c(NC(=O)C2=C(C)C(=O)OC23CCCCCC3)cc1Cl	-0.7	14.2	-5.5	-69.8*	0.1
Cc1cc(C)cc(NC(=O)COCc2cc(-c3ccc4c(c3)OCO4)on2)c1	11.1	0.7	-3.6	4.2	0.4
CCOc1ccc([N+](=O)[O-])c(N)c1	0.7	0.0	-4.9	-33.1*	1.0
Clc1ccc(CSc2nnc(-c3c[nH]c4ccccc34)o2)cc1	3.2	4.7	-7.0	-6.3	0.2
CC(=O)c1c(C)oc2ccc(N(C(=O)Oc3ccccc3)S(=O)(=O)c3ccc(C(C)(C)C)cc3)cc12	7.8	2.5	0.6	3.1	-1.4
Cc1ccccc1NC(=O)COC(=O)c1cccnc1	2.6	-1.6	5.6	-16.0	0.2
COc1ccc(C)cc1NC(=O)CSc1ccc(-c2ccco2)nn1	-0.2	1.3	41.6*	-7.0	-0.6
Cn1nnnc1Sc1ncnc2scc(-c3cccc([N+](=O)[O-])c3)c12	3.7	-11.7	1.1	0.8	-1.7
CCOc1ccc(N(C)S(=O)(=O)c2ccc(C)c(C(=O)NCCc3ccc(OC)cc3)c2)cc1	-0.1	-11.7	-5.2	-20.7	0.6
O=C(Nc1cccnc1)c1ccc(Oc2ccccc2)cc1	5.2	34.3*	0.6	-12.4	-0.4
O=C(Oc1ccc(Cl)cc1)N1CCOCC1	-3.0	-3.5	-0.4	14.4	0.1
N#Cc1nc(Nc2cc(Cl)cc(Cl)c2)nc(NC2CCCC2)n1	0.8	3.1	-1.0	-20.8	1.6
CCOC(=O)c1ccccc1NC(=O)CN(c1ccc(OCC)cc1)S(C)(=O)=O	0.6	34.5*	-1.8	-20.6	0.3
CCOc1ccccc1CN1CCC(CO)(CCOc2ccccc2)CC1	30.5*	5.3	-1.4	16.1	-0.3
CCN1CCN(c2nnc(-n3cccc3C(=O)Nc3cccc(OC)c3)s2)CC1	1.2	11.4	-1.8	7.7	-0.1
SMILES	D1 ag	TRHR PAM	D1 PAM	D1 antag	TRHR ag
CCC(C)NC(=O)CSc1nc2cc(S(=O)(=O)N3CCOCC3)ccc2n1CC (centres undefined)	-0.7	0.5	0.6	-31.7*	0.5
Cc1ccc(/C=C/C(=O)N2CCC(Cc3ccccc3)CC2)cc1	9.8	5.7	-9.0	-33.4*	0.7
O=C(COC(=O)c1cc(Cl)ccc1O)c1ccc2c(c1)OCO2	3.5	38.4*	-4.2	-16.0	-0.2
OCC(O)CN1CCCC1 (centres undefined)	2.7	1.3	-0.2	-31.9*	-0.2
COc1ccc(Cc2nc3ccc(C(=O)NCCc4ccc(Cl)cc4)cc3o2)cc1	22.9	1.8	0.5	-8.7	1.3
Cc1cccc(C)c1NC(=O)/C(C#N)=C/c1ccsc1	2.6	-2.3	5.3	-34.5*	0.4
O=C(NC1CC(=O)N(c2ccccc2)C1)c1ccc(S(=O)(=O)N2CCCCC2)cc1 (centres undefined)	6.7	-1.2	-0.5	.	0.4
CC(=O)Nc1nonc1-c1nc2ccccc2n1Cc1ccccc1Br	1.0	12.3	-1.8	-69.7*	-1.2
COc1cc(-c2nc3cnccn3c2Nc2ccc(C(C)C)cc2)ccc1O	34.4*!	-5.3	-0.9	-7.4	-0.5
CCCn1c(=O)c(C(=O)Nc2ncccc2C)c(O)c2ccccc21	48.5*	-4.7	0.2	-15.6	5.4
COc1ccc(CCNC(=O)c2ccc(Cn3c(=O)c4ccccc4n(CC(=O)C(C)(C)C)c3=O)cc2)cc1OC	5.0	-1.3	-0.2	5.1	0.4
CCOc1ccc(NC(=O)Cn2c(=O)n(CCc3ccccc3)c(=O)c3c4c(sc32)CCCC4)cc1	-1.4	10.7	-1.9	-35.8*	1.1
Cc1ccc(C(=O)N2CCC(C(=O)NCc3cccnc3)CC2)cc1	-0.5	-0.6	-1.5	5.5	-0.4
Cc1cc(C(=O)CSc2nc3ccccc3[nH]2)c(C)n1CC1CCCO1 (centres undefined)	14.0	1.2	-7.8	-32.9*	-0.9
CCc1ccc2oc(C(=O)Nc3nonc3CC)c(C)c2c1	6.8	-24.6	-8.9	-37.6*!	-1.0
COCCCNCCOc1ccc(C(C)(C)c2ccccc2)cc1	28.5	-8.0	-2.1	8.4	0.6
Cc1cccc(NC(=O)CCC(=O)N/N=C/c2ccco2)c1C	0.7	33.5*	-7.8	-11.9	-0.3
Cc1ccc2c(c1)C(=O)CC1(CCC(C(C)(C)C)CC1)O2 (centres undefined)	3.9	-1.5	-1.8	-31.0*	0.0
O=C(Nc1cccc(Cl)c1)N1Cc2ccccc2Oc2ncccc21	4.8	6.6	-3.5	9.5	-1.3
CCOc1ccc(S(=O)(=O)N2CCN(C)CC2)c(C)c1C	1.9	0.6	-3.9	-50.4*	0.3
COc1ccc(NC(=O)Nc2ccc(C(=O)N3CCOCC3)cc2)cc1OC	1.9	-1.0	5.7	3.8	0.8
Cc1cccc(OC(=O)c2cc(-c3ccc(Cl)cc3)on2)c1C	5.5	-1.2	0.5	-5.4	-0.6
CCOC(=O)c1ccc(N2C(=O)c3n[nH]c(-c4ccco4)c3C2c2cccc(F)c2)cc1 (centres undefined)	16.3	33.9*	9.0	33.2	6.9
COc1ccccc1Nc1ncc2c(n1)CCN(CC(C)C)C2	-1.9	1.6	0.9	-6.2	-0.1
